Test results as given in PubChem BioAssay (NCI).
The panel holds about 83,000 compounds, 20% with a hit somewhere; the sample as a whole holds those more often.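 Note: values are percent growth. 100 is the growth of untreated cells, values between 100 and 0 indicate rising inhibition; between -100 and 0 indicates cell death.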 The source made the active and inactive calls. How the source made its calls: active means growth percent below 10; inactive means the rest.

Tests used:
Test in all cases: NCI-60 one-dose screen, 48 h (100 = growth as untreated, 0 = no growth, -100 = all killed)
Details in all cases: 10 µM unless noted
[1] = test system: SK-MEL-2 melanoma
[2] = test system: EKVX NSCLC
[3] = test system: SN12C renal
[4] = test system: UO-31 renal
[5] = test system: TK-10 renal
[6] = test system: ACHN renal
[7] = test system: A498 renal
[8] = test system: CCRF-CEM leukemia
[9] = test system: MOLT-4 leukemia
[10] = test system: SR leukemia

Measured: growth

COC(=O)CCc1cc(O)c2c(c1)[C@@H](C(=O)OC)[C@H](c1ccc(O)c(O)c1)O2
inactive: [1] 47.8% | [2] 87.7% | [3] 95.1% | [4] 67.7% | [5] 90.6% | [6] 98.2% | [7] 98% | [8] 53.6% | [9] 47.7% | [10] 36%

COc1ccc2[nH]c(-c3ccccc3)c(C=C(C#N)C#N)c2c1
inactive: [1] 24.1% | [2] 33.3% | [3] 59% | [4] 53.1% | [5] 41.5% | [6] 54.2% | [7] 21%
active: [8] 2.26% | [9] 0.472% | [10] -5.05%

CC(C)(C#N)c1cc(F)cc(C(=O)Nc2cc(Nc3ncccc3-c3ncnc4nc[nH]c34)ccc2F)c1
inactive: [2] 59.5% | [3] 56.7% | [4] 12.8% | [5] 49% | [6] 38.5% | [8] 38.9% | [9] 29.2% | [10] 35.5%
active: [1] -12.8% | [7] -4.87%

CCN1CCC[C@H]1c1cc(O)c2c(c1OC)C[C@H]1C[C@H]3[C@H](N)C(=O)C(C(N)=O)=C(O)[C@@]3(O)C(=O)C1=C2O
active: [1] -43.9% | [2] -8.34% | [3] -3.68% | [4] -5.6% | [5] -8.12% | [6] -2.88% | [7] -14.7% | [8] 1.43% | [9] -16.8% | [10] -18.8%

Cc1cccc(C)c1NCc1nnc(-c2ccco2)o1
inactive: [1] 100% | [2] 81.5% | [3] 94.8% | [4] 65.1% | [5] 123% | [6] 101% | [7] 96.5% | [8] 91.4% | [9] 88.8% | [10] 85.7%

NCCCn1c2c(c3cc(-c4ccn[nH]4)ccc3c1=O)C(=O)c1ccccc1-2
active: [9] -9.41% | [10] -2.64%
inactive: [1] 105% | [2] 77% | [3] 49.1% | [4] 47.7% | [5] 72.3% | [6] 20.4% | [7] 72% | [8] 16.5%

CCC1S/C(=N\N=C(/C)c2ccc[nH]2)N(c2ccccc2)C1=O (stereo not given)
inactive: [1] 124% | [2] 116% | [3] 116% | [4] 43% | [5] 83.5% | [6] 102% | [7] 112% | [10] 32.5%
active: [8] -86.5% | [9] -50%

COc1cc(F)c(-c2nc3c(C)cccc3n2Cc2c(F)cccc2F)c(F)c1
inactive: [1] 93.6% | [2] 87.9% | [3] 92.1% | [4] 72.2% | [5] 90.5% | [6] 101% | [7] 87% | [8] 98.6% | [9] 60.6% | [10] 88.3%

C=C1C(=O)O[C@H]2[C@H]1CC/C(COC(=O)CCCCC(=O)OC/C1=C/CC[C@@]3(C)O[C@H]3[C@H]3OC(=O)C(=C)[C@@H]3CC1)=C\CC[C@@]1(C)O[C@@H]21
inactive: [1] 71.9% | [2] 59.1% | [3] 27.8% | [4] 45.8% | [5] 25.2% | [6] 12.6% | [7] 124% | [9] 10.3%
active: [8] 0.447% | [10] 2.3%

COc1ccc(/C=C/C(=O)C(CC2CCC2)C(=O)/C=C/c2ccc(OC)c(OC)c2)cc1OC
active: [1] -16.7% | [2] -0.196% | [3] -20.7% | [4] -98.1% | [5] -32.8% | [6] -77.2% | [7] -34.5% | [8] 8.4% | [9] 4.1% | [10] -17%

COc1cc(-c2csc(NC(=O)Nc3ccc(C(F)(F)F)cc3)n2)cc(OC)c1OC
active: [1] -23.8% | [2] 5.7% | [3] 3.08% | [4] -2.16% | [5] 4.58% | [6] 3.21% | [7] -24.1% | [8] 5.13% | [9] -9.27% | [10] -3.44%

O=c1[nH]nc(-c2ccccc2)c2sc(NC(=S)Nc3ccc(Cl)cc3)nc12
inactive: [1] 85.5% | [2] 83% | [3] 103% | [4] 84.4% | [5] 96.5% | [6] 102% | [7] 86% | [8] 99.2% | [9] 79.6% | [10] 91.7%

Cc1nc2sc(C(=O)Nc3ccccc3)c(N)c2cc1C(C)O (stereo not given)
inactive: [1] 39.3% | [2] 76.1% | [3] 43.2% | [4] 61.6% | [5] 65.9% | [6] 54.2% | [7] 36.3% | [8] 16.6% | [9] 25.7% | [10] 11.7%

Sc1cccc2cccnc12
inactive: [1] 21.5% | [2] 29.2% | [3] 39.3% | [4] 25.6% | [5] 48.3% | [6] 30.1% | [7] 65.9% | [8] 14.4% | [9] 22.2%
active: [10] 6.61%

CCOC(=O)C(=Cc1c(-c2ccccc2)[nH]c2ccccc12)C(=O)OCC
inactive: [2] 71.1% | [3] 65.6% | [4] 33.5% | [5] 92.2% | [6] 54% | [7] 74.1% | [10] 10%
active: [1] -3.76% | [8] 4.23% | [9] 1.38%

CCOC(=O)c1c(C)nc2c(c1N)CC(=O)N2CCc1ccccc1
inactive: [1] 39.2% | [2] 55.9% | [3] 24.3% | [4] 36.6% | [6] 34.2% | [7] 11.9% | [9] 18.6%
active: [5] -3.79% | [8] 9.62% | [10] 3.16%

O=c1[nH]c2ccccc2cc1-c1nc2ccc(Cl)cc2[nH]1
inactive: [1] 18.7% | [2] 22.6% | [3] 48.4% | [4] 45.7% | [5] 37.5% | [6] 27% | [7] 48.3% | [8] 13.7%
active: [9] -19.7% | [10] 8.43%

CC[C@]12C=CCN3CC[C@@]4(c5ccc(OC)cc5N(C)[C@H]4[C@@](O)(C(=O)OC)[C@@H]1OC(=O)CCC(=O)O[C@H]1CC[C@H]4[C@@H]5CC[C@H]6CC(=O)CC[C@]6(C)[C@H]5CC[C@]14C)[C@@H]32
inactive: [2] 21.2% | [3] 24.8% | [4] 13.3% | [5] 21.2% | [6] 19.1% | [7] 12.3%
active: [1] 8.52% | [8] 7.55% | [9] 1.58% | [10] -10.4%

CC[C@]12C=CCN3CC[C@@]4(c5cc(NC(=O)CCC(=O)O[C@H]6CC[C@H]7[C@@H]8CC[C@H]9CC(=O)CC[C@]9(C)[C@H]8CC[C@]67C)c(OC)cc5N(C)[C@H]4[C@@](O)(C(=O)OC)[C@@H]1OC(C)=O)[C@@H]32
active: [8] 9.54%
inactive: [1] 77.1% | [2] 66% | [3] 71.2% | [4] 51.3% | [5] 90.5% | [6] 87.1% | [7] 66.3% | [9] 17.8% | [10] 24.8%

COc1ccc2nc(-c3ccc(Cl)cc3)cc(C(=O)N3N=C(c4ccc(N)cc4)CC3c3ccccc3)c2c1 (stereo not given)
inactive: [1] 43.2% | [2] 35.6% | [3] 57.8% | [4] 45.5% | [5] 68.1% | [6] 52.8% | [7] 56.9% | [8] 31.2% | [9] 43.2% | [10] 25.1%

CCCCn1c(=O)c(/C=C/C(=O)/C=C/c2cc3ccccc3n(CCCC)c2=O)cc2ccccc21
active: [3] -28.1% | [4] -95.1% | [6] 5.75% | [8] -0.077% | [9] 1.3% | [10] 1.82%
inactive: [1] 79.5% | [2] 35.8% | [5] 23.4% | [7] 12.8%

CN1CCN(C(=O)[C@@]2(C)CC[C@]3(C)CC[C@]4(C)C(=CC[C@@H]5[C@@]6(C)CC[C@H](OC(=O)c7cccnc7)C(C)(C)[C@@H]6CC[C@]54C)[C@@H]3C2)CC1
active: [8] 1.45% | [10] -26.9%
inactive: [1] 101% | [2] 76.3% | [3] 80.4% | [4] 74.1% | [5] 116% | [6] 77.7% | [7] 92.1% | [9] 31.9%

N#C/C(=C/c1ccc(O)c([N+](=O)[O-])c1)c1nc(-c2ccc([N+](=O)[O-])cc2)cs1
inactive: [1] 16.9% | [2] 26.5% | [3] 36.3% | [4] 37.6% | [5] 52.7% | [6] 36.1% | [7] 21.3% | [8] 25.5% | [9] 25.1% | [10] 47.7%
